Cruzain inh Det: blocks cruzain activity in presence of Triton detergent; P25779; purified cruzain, Z-FR-AMC fluorescence, 0.01% Triton; Potency, µM, inactives show max response, negative = inhibition, usual class: inhibitors; hit rate 0.43% among 200,000;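 note: plate controls were neutral wells for no effect and buffer without enzyme for full effect; nearly all actives have a fitted effect of over 40% in size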
Target sequence (P25779 123-467 limits assumed): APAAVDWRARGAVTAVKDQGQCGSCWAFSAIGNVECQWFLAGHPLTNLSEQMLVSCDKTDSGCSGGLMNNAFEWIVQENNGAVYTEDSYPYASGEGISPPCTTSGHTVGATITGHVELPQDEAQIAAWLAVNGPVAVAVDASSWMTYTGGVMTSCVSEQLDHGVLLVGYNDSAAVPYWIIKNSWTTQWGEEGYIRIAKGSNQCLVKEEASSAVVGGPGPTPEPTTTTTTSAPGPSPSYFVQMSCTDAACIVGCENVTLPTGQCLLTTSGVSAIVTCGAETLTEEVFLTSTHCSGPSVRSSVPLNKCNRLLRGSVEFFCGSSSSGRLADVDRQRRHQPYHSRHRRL
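15 min RT preincubation of 1.5 nM cruzain with compound, then 2 uM Z-FR-AMC added; kinetic AMC fluorescence, 60 s delta. Triton X-100 0.01%, pH 5.5.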
Cruzain inh noDet: inhibitors of Trypanosoma cruzi cruzain without detergent. P25779. purified cruzain, Z-FR-AMC fluorescence, no detergent. Potency, µM, without a hit: max response, negative = inhibition, hits mostly inhibitors. hit rate 2.3% among 200,000. AID 1476;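 note: plate controls were enzyme without inhibitor for no effect and buffer without enzyme for full effect; nearly all actives have a fitted effect of over 40% in size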
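Detergent-free condition (0.00005% Triton X-100) in acetate buffer pH 5.5 with DTT. 1.5 nM enzyme and compound were pre-mixed 15 min, then 2 uM Z-FR-AMC substrate added; reaction progress from fluorescence change between first and third reads (60 s).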
Numbers without * were called inactive; ? = inconclusive. Hits are enriched below; roughly 2.6% of the tested compounds scored in any of these assays. Calls come from the whole dose curve; as a rule, active = well fitted curve in the direction sought with a large enough effect; inconclusive = small, poorly fitted or top-dose-only effect, or another doubt; inactive = no such curve, though single readings can be large; an effect the other way counts as inactive or inconclusive. Potency is the fitted concentration of half-maximal effect.

SMILES	Cruzain inh Det	Cruzain inh noDet
CC1=C(C(=O)Nc2ccc(C)cc2Cl)C2(CCCCC2)OC1=O	3%	-5%
CCc1ccc2oc(-c3cc(N=Cc4cccc(OC)c4O)ccc3O)nc2c1	-10%	16µM*
c1ccc(-c2ccc(-c3csnn3)cc2)cc1	4%	20µM*
CC(=O)c1ccc(NC(=O)CSc2nnc3c(n2)[nH]c2ccccc23)cc1	-12%	?
Cc1ccc(S(=O)(=O)n2cnc3cc([N+](=O)[O-])ccc32)c(C)c1C	-1%	-8%
COc1ccc(-c2[nH]nc3c2C(c2ccccc2OC(=O)N2CCOCC2)C(C#N)=C(N)O3)cc1 (stereo unspecified)	1%	?
CC(C)c1ccc(C2C(C#N)=C(N)N3C(=C2C#N)Sc2ccccc23)cc1 (stereo unspecified)	-14%	7.9µM*
COCCN(CCOC)S(=O)(=O)c1ccc(C(=O)Nc2nc(-c3ccccc3)c(C(=O)c3ccccc3)s2)cc1	0%	?
Cc1ccc2nc(-c3cccc(NC(=O)c4cccc5c(Cl)cccc45)c3)oc2c1	7%	10%
CCCCN(CC)Cc1ccc(CNS(=O)(=O)c2cc3c(cc2Cl)NC(=O)CO3)o1	1%	-2%
CC(=O)Nc1ccc(NC(=O)Cn2c(-c3ccc(F)cc3)cnc2SCC(=O)Nc2c(C)cccc2C)cc1	1%	20µM*
CCOC(=O)c1ccc(N=Cc2nc(-c3ccccc3)oc2OC(C)=O)cc1	14µM*	-27%
Cc1noc(C(=O)Nc2ccc3c(c2)OCO3)c1Cl	-6%	-3%
CCOc1cc(N(CC)CC)ccc1/C=C(/C#N)c1nc2ccccc2[nH]1	-2%	32µM*
Cc1ccc2oc(-c3cccc(NC(=O)/C=C/c4cccc([N+](=O)[O-])c4)c3C)nc2c1	-1%	16µM*
CCC(=O)N1CCN(c2nc3ccccc3s2)CC1	-3%	-2%
Cn1nnc(C(O)CNCc2cccs2)n1 (stereo unspecified)	3%	3%
CCc1cccc(C)c1NC(=O)COC(=O)c1c2c(nc3ccccc13)/C(=C\c1cccs1)CCC2	0%	7.9µM*
Cc1ccccc1-c1cc(NCc2ccccc2)ncn1	-3%	13%
COc1ccc(CCNC(=O)CN(c2ccccc2)S(=O)(=O)N(C)C)cc1OC	-1%	1%
CCC(C)(C)C(=O)Nc1ncc(S(=O)(=O)c2ccc([N+](=O)[O-])cc2)s1	-12%	-10%
C=CC#CC[N+]1(CC#Cc2ccccc2)CCOCC1	25µM*	-8%
Cc1ccc(S(=O)(=O)Nc2ccc(-c3nc4cc(NS(=O)(=O)c5ccc(C)cc5)ccc4o3)cc2)cc1	2%	7.9µM*
CCOc1ccc(-c2nnc(SCC(=O)Nc3cc(F)ccc3F)o2)cc1	-7%	10µM*
Cc1cccc(OCC(=O)Nc2cccc(-c3nnc(-c4ccccc4)o3)c2)c1C	0%	25µM*
SMILES	Cruzain inh Det	Cruzain inh noDet
O=C(OCc1cc(=O)n2nc(-c3cccs3)sc2n1)c1cccc(F)c1	-3%	1%
Cc1ccc(NS(=O)(=O)c2ccc3[nH]c4c(c3c2)CCCCCC4)cc1	-6%	-25%
COc1ccccc1OCCn1c(NC(=O)c2ccccc2Cl)nc2ccccc21	-6%	20µM*
Cc1csc2nc(COC(=O)c3ccccc3NC(=O)c3ccc(F)cc3)cc(=O)n12	2%	-5%
CCOC(=O)c1cc2c(=O)n3ccccc3nc2n(Cc2ccco2)c1=NC(=O)c1c(F)cccc1Cl	-20%	5%
O=C1OCCN1C(=O)[C@H]1[C@H](c2ccc(F)cc2)C(c2ccc(F)cc2)=NN1c1ccccc1	-4%	?
O=C1C2C(c3ccccc3)(C(=O)N1c1ccc(Cl)cc1)C2(c1ccccc1)c1ccccc1 (stereo unspecified)	-2%	25µM*
NCCSS(=O)(=O)CCN	3%	4%
COc1cccc(Nc2nc(NCC3CCCO3)c3ccccc3n2)c1 (stereo unspecified)	14µM*	13µM*
Cc1ccc(C)c(N2CCN(C(=O)c3cc4c(=O)oc5ccccc5c4s3)CC2)c1	0%	-4%
CCc1c(C)sc2c1CCN(C(=O)Nc1ccccc1C(F)(F)F)C2c1ccccc1 (stereo unspecified)	-6%	-12%
CCOc1ccc(OC(=O)c2cn(-c3ccc(C)cc3)c(=O)c3ccccc23)cc1	-1%	-21%
COc1ccccc1Nc1sc(C(=O)c2ccc(C)cc2C)c(N)c1S(=O)(=O)c1ccccc1	-1%	7.9µM*
CC(=O)N1CCc2c(sc3c2c(=O)n(-c2ccccc2C)c(=O)n3CC(=O)Nc2ccccc2)C1	-2%	?
CC1=CN2C(=N)/C(=C/c3cn(CCCOc4ccccc4C)c4ccccc34)C(=O)N=C2S1	1%	3.2µM*
COc1cc2c(cc1NC(=O)c1ccc(C)c([N+](=O)[O-])c1)oc1ccccc12	3%	25µM*
CC(=O)c1cccc(NC(=O)Cn2c(=O)oc3cc(S(=O)(=O)NCc4ccccc4)ccc32)c1	-8%	-2%
COc1ccccc1Nc1nc(-c2c(C)[nH]c3ccccc23)cs1	-5%	25µM*
Cc1ccc(Cl)cc1NS(=O)(=O)c1ccc2oc(=O)c3ncn(C)c3c2c1	-6%	20%
O=C(Nc1ccc(N=Nc2ccccc2)cc1)c1ccccc1Cl	-5%	-1%
COc1cc(/C=N/NC(=O)COc2c(C)cc([N+](=O)[O-])cc2C)ccc1OC(=O)c1ccccc1	-5%	25µM*
Cc1ccc(CNc2nc3ccccc3n3nnnc23)cc1	2%	32µM*
COc1ccc(NC(=O)CSc2ncc(-c3ccc(F)cc3)n2Cc2ccco2)cc1	-9%	25%
COc1cccc(Cn2c(SCC(=O)N3CCN(c4ccc(F)cc4)CC3)nc3ccccc32)c1	0%	6%
COc1ccc(C2CC(c3ccccc3)=NN2C(=O)COC(=O)CNC(=O)c2ccccc2)cc1 (stereo unspecified)	8.9µM*	10µM*
SMILES	Cruzain inh Det	Cruzain inh noDet
CCn1ccc2c(OCC(=O)Nc3ccc(OC)cc3OC)cccc2c1=O	-1%	?
COc1ccc(/C=C/C(=O)Nc2ccc(OC)cc2[N+](=O)[O-])cc1	-2%	-7%
C(=N\Nc1nc2ccccc2s1)/c1cccs1	-5%	-2%
Cc1ccc(C(=O)Nc2nc(-c3ccc([N+](=O)[O-])cc3)cs2)o1	-5%	-7%
O=C(c1ccccc1)c1ccc(OCCCN2CCCCC2)cc1	4%	7%
CC1(C)Cc2c(c(N3CCCCC3)[nH]c(=S)c2C#N)CS1	-1%	13µM*
COc1ccc2oc(=O)cc(CN3CCN(c4ccccc4F)CC3)c2c1	1%	-8%

High-throughput results: PubChem BioAssay, National Center for Advancing Translational Sciences (NCATS)
